This note sets out measurements from the supplement of paper PMC4709259.

The test system of assay [1] is Jurkat. Kind of assay: mean cell size (FSC-A) relative to DMSO control (fraction of control); higher = larger cells. As to conditions: 48 h. The method, boiled down: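 Jurkat cells seeded at 600 cells/µl were incubated 1 h, then exposed for 48h to the Enzo Screen-Well FDA Approved Drug Library v2.0 at 25µM in 0.9% (v/v) final DMSO. Drugs that cut counts below 20% of controls were diluted 10-fold and retested, down to 25nM. Cell count and mean cell size (forward scatter area) were read on an Accuri C6 flow cytometer, relative to solvent-only controls. Plates held 6-12 controls; values are means of 3 biological replicates.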

Assay [2] relates to Jurkat. The assay is described as follows: cell count relative to DMSO control (fraction of control); higher = more cells (less growth inhibition). The note with it: 48 h.

Structures can show the parent of a compound that is named as a salt. ± gives the standard deviation.

For the molecule `Cc1cc(C2CCCCC2)n(O)c(=O)c1` [Ciclopirox] (concentration: 2.5 µM), in the assay with Jurkat [1], the mean cell size worked out at 1.14 ± 0.032. In addition, in the assay on Jurkat [2], the cell count stood at 0.395 ± 0.07.

Molecule `CCCCCCCN(CC)CCCC(O)c1ccc(NS(C)(=O)=O)cc1` (stereo not drawn) [Ibutilide Fumarate] (concentration: 25 µM) returned a mean cell size in the assay on Jurkat [1] of 0.936 ± 0.027. This molecule displayed a cell count with Jurkat [2] of 0.903 ± 0.047.

For the molecule `C=C1/C(=C\C=C2/CCC[C@]3(C)[C@@H]([C@H](C)CCCC(C)(C)O)CC[C@@H]23)C[C@@H](O)C[C@@H]1O` [Calcitriol] (concentration: 25 µM), the mean cell size in the assay on Jurkat [1] came out at 0.8848 ± 0.0063. Also, the cell count with Jurkat [2] is 0.893 ± 0.088.

Molecule `CNC(=C[N+](=O)[O-])NCCSCc1ccc(CN(C)C)o1` [Ranitidine·HCl] (concentration: 25 µM) had a mean cell size in the assay on Jurkat [1] of 1 ± 0.049. In the assay with Jurkat [2], this molecule gave a cell count of 0.895 ± 0.11.

In turn, `COc1ccc(OC)c(C(O)CNC(=O)CN)c1` (stereo not drawn) [Midodrine·HCl] (concentration: 25 µM) returned a mean cell size in the assay with Jurkat [1] of 0.942 ± 0.065. Also, in the assay on Jurkat [2], the cell count is 0.55 ± 0.15.

In the case of `Cc1cc(C)cc(OCC2CNC(=O)O2)c1` (stereo not drawn) [Metaxalone] (concentration: 25 µM), the mean cell size with Jurkat [1] stood at 0.998 ± 0.054. Further, in the assay with Jurkat [2], the cell count came to 0.853 ± 0.17.

Turning to `C[N+]1(C)[C@@H]2C[C@@H](OC(=O)C(O)(c3cccs3)c3cccs3)C[C@H]1[C@@H]1O[C@@H]12` [Tiotropium Bromide Monohydrate] (concentration: 25 µM), the mean cell size with Jurkat [1] was 0.988 ± 0.036. This molecule came in with a cell count with Jurkat [2] of 0.68 ± 0.051.

`CNCCC(Oc1ccc(C(F)(F)F)cc1)c1ccccc1` (stereo not drawn) [Fluoxetine·HCl] (concentration: 25 µM) returned a mean cell size in the assay on Jurkat [1] of 0.992 ± 0.039. The molecule further came in with a cell count in the assay with Jurkat [2] of 0.68 ± 0.14.

Take `CC(=O)Nc1nnc(S(N)(=O)=O)s1` [Acetazolamide] (concentration: 25 µM): the mean cell size with Jurkat [1] is 1.04 ± 0.061. In addition, the cell count with Jurkat [2] was found to be 0.755 ± 0.054.

In the case of `Cc1ccc(C(=O)c2cc(O)c(O)c([N+](=O)[O-])c2)cc1` [Tolcapone] (concentration: 25 µM), the mean cell size with Jurkat [1] stood at 0.966 ± 0.023. For the same molecule, the cell count with Jurkat [2] is 0.864 ± 0.15.

Consider `CCCNC(C)C(=O)Nc1c(C)csc1C(=O)OC` (stereo not drawn) [Articaine·HCl] (concentration: 25 µM), for which the mean cell size in the assay with Jurkat [1] came to 0.96 ± 0.028. In addition, in the assay with Jurkat [2], the cell count is 0.738 ± 0.059.

Molecule `COc1cc(Cc2cnc(N)nc2N)cc(OC)c1OC` [Trimethoprim] (concentration: 25 µM) registered a mean cell size in the assay on Jurkat [1] of 0.969 ± 0.039. This molecule returned a cell count in the assay with Jurkat [2] of 0.457 ± 0.11.

In the assay on Jurkat [1], `O=C(O)c1ccc(-n2nc(-c3ccccc3O)nc2-c2ccccc2O)cc1` [Deferasirox] (concentration: 2.5 µM) returned a mean cell size of 1.07 ± 0.021. Further, the cell count with Jurkat [2] came out at 0.636 ± 0.039.

In the assay with Jurkat [1], `CCOC(=O)[C@H](CCc1ccccc1)N[C@@H](C)C(=O)N1Cc2ccccc2C[C@H]1C(=O)O` [Quinapril·HCl] (concentration: 25 µM) displayed a mean cell size of 0.998 ± 0.022. This molecule also came in with a cell count in the assay with Jurkat [2] of 1.01 ± 0.11.

In the assay on Jurkat [1], `COc1cc(NC(C)CCCN)c2ncccc2c1` (stereo not drawn) [Primaquine Phosphate] (concentration: 25 µM) registered a mean cell size of 1.01 ± 0.028. For the same molecule, the cell count in the assay on Jurkat [2] was determined as 0.742 ± 0.042.

In turn, `Cc1ccc(Nc2nccc(N(C)c3ccc4c(C)n(C)nc4c3)n2)cc1S(N)(=O)=O` [Pazopanib·HCl] (concentration: 25 µM) registered a mean cell size in the assay with Jurkat [1] of 0.9554 ± 0.0092. This molecule also yielded a cell count in the assay with Jurkat [2] of 0.772 ± 0.12.

Take `OCCOCCN1CCN(C(c2ccccc2)c2ccc(Cl)cc2)CC1` (stereo not drawn) [Hydroxyzine Dihydrochloride] (concentration: 25 µM): in the assay with Jurkat [1], the mean cell size worked out at 0.948 ± 0.021. The molecule also registered a cell count in the assay with Jurkat [2] of 0.968 ± 0.063.

Regarding `Cc1c2oc3c(C)ccc(C(=O)N[C@@H]4C(=O)N[C@H](C(C)C)C(=O)N5CCC[C@H]5C(=O)N(C)CC(=O)N(C)[C@@H](C(C)C)C(=O)O[C@@H]4C)c3nc-2c(C(=O)N[C@@H]2C(=O)N[C@H](C(C)C)C(=O)N3CCC[C@H]3C(=O)N(C)CC(=O)N(C)[C@@H](C(C)C)C(=O)O[C@@H]2C)c(N)c1=O` [Dactinomycin (= Actinomycin D)] (concentration: 25 nM), the mean cell size in the assay on Jurkat [1] turned out to be 0.784 ± 0.019. In addition, the cell count with Jurkat [2] came out at 0.49 ± 0.11.

In the case of `COc1c2occc2cc2ccc(=O)oc12` [Methoxsalen (Xanthotoxin)] (concentration: 25 µM), in the assay with Jurkat [1], the mean cell size came to 1.04 ± 0.019. In addition, in the assay on Jurkat [2], the cell count stood at 0.761 ± 0.14.

For the molecule `CCCCc1ncc(/C=C(\Cc2cccs2)C(=O)O)n1Cc1ccc(C(=O)O)cc1` [Eprosartan Mesylate] (concentration: 25 µM), the mean cell size in the assay on Jurkat [1] was found to be 1.01 ± 0.06. Moreover, the cell count in the assay on Jurkat [2] worked out at 0.864 ± 0.071.

`CCN(CC)CCOc1ccc(C(=C(Cl)c2ccccc2)c2ccccc2)cc1` [Clomiphene Citrate] (concentration: 25 µM) returned a mean cell size in the assay on Jurkat [1] of 0.897 ± 0.013. In addition, the cell count with Jurkat [2] stood at 0.793 ± 0.056.

`CN(C)CCCN1c2ccccc2CCc2ccccc21` [Imipramine·HCl] (concentration: 25 µM) came in with a mean cell size with Jurkat [1] of 0.952 ± 0.045. The cell count with Jurkat [2] is 0.525 ± 0.16.

Regarding `CO[C@H]1O[C@@H]2O[C@@]3(C)CC[C@H]4[C@H](C)CC[C@@H]([C@H]1C)[C@@]24OO3` [Artemether] (concentration: 25 µM), in the assay with Jurkat [1], the mean cell size was determined as 0.912 ± 0.047. The cell count with Jurkat [2] was determined as 0.632 ± 0.0091.

Consider `COC(=O)[C@H]1[C@H]2C[C@@H]3c4[nH]c5cc(OC)ccc5c4CCN3C[C@H]2C[C@@H](OC(=O)c2cc(OC)c(OC)c(OC)c2)[C@@H]1OC` [Reserpine] (concentration: 25 µM), for which the mean cell size in the assay with Jurkat [1] was 0.988 ± 0.025. The cell count in the assay with Jurkat [2] was determined as 0.616 ± 0.098.
